Inconclusive results are not listed. Active and inactive are the calls of the source. Unless noted, the call rests on the fitted dose curve; in most records, active means well fitted curve in the direction sought with a large enough effect in the repeat runs; inconclusive means weak or mixed curves; inactive means no such curve, though single readings can be large; an effect the other way counts as inactive or inconclusive.
Key:
[1] = qHTS RealTime-Glo MT Cell Viability Assay in HEK293 cells - 0 hour (AID 1224880); further: top concentration of the series differs between compounds; nearly all actives have a fitted effect of over 45% in size
Method in brief: (§1)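 Kinetic, non-lysing viability readout. Seed HEK293 (600/well) with reagent, incubate 5 h at 37 C/5% CO2, pin 23 nL compound in DMSO, incubate at 37 C, read luminescence at 0, 8, 16, 24, 32, 40 h.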

[2] = A CellTox Green Cytotoxicity Assay to monitor cytotoxicity in HEK293 cells - 32 hour (AID 1224881); further: nearly all actives have a fitted effect of over 40% in size
Method in brief: (§2)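 Real-time, in one plate: 600 HEK293 cells/well with dead-cell DNA dye, pinned compound after 5 h, 37 C incubation over 40 h; viable cells give no appreciable fluorescence.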

[3] = A CellTox Green Cytotoxicity Assay to monitor cytotoxicity in HepG2 cells - 0 hour (AID 1224882); further: nearly all actives have a fitted effect of over 35% in size
Method in brief: (§3)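 Cytotoxicity was tracked as dead-cell DNA fluorescence in HepG2 cells treated with test compounds at 37 C; each time-point value comes from one kinetic series spanning 0, 8, 16, 24, 32 and 40 h.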

[4] = A CellTox Green Cytotoxicity Assay to monitor cytotoxicity in HepG2 cells - 32 hour (AID 1224883); further: nearly all actives have a fitted effect of over 50% in size
Method in brief: as §3

[5] = A CellTox Green Cytotoxicity Assay to monitor cytotoxicity in HEK293 cells - 8 hour (AID 1224884); further: nearly all actives have a fitted effect of over 35% in size
Method in brief: as §2

[6] = qHTS RealTime-Glo MT Cell Viability Assay in HepG2 cells - 16 hour (AID 1224885); further: nearly all actives have a fitted effect of over 50% in size
Method in brief: (§4)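 Viability was tracked continuously by NanoLuc luminescence from prosubstrate reduced by living HepG2 cells, at successive time points over 40 h of compound exposure. Cells with reagent were preincubated 5 h at 37 °C before compound addition.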

[7] = qHTS RealTime-Glo MT Cell Viability Assay in HEK293 cells - 24 hour (AID 1224886); further: top concentration of the series differs between compounds; nearly all actives have a fitted effect of over 50% in size
Method in brief: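 Viability tracked continuously by luminescence as live cells reduce a prosubstrate for NanoLuc; HEK293 cells preincubated 5 h, compound-treated at 37 C, and read at 0, 8, 16, 24, 32 and 40 h.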

[8] = qHTS RealTime-Glo MT Cell Viability Assay in HEK293 cells - 8 hour (AID 1224887); further: top concentration of the series differs between compounds; nearly all actives have a fitted effect of over 50% in size
Method in brief: as §1

[9] = A CellTox Green Cytotoxicity Assay to monitor cytotoxicity in HEK293 cells - 16 hour (AID 1224888); further: nearly all actives have a fitted effect of over 35% in size
Method in brief: as §2

[10] = qHTS RealTime-Glo MT Cell Viability Assay in HepG2 cells - 0 hour (AID 1224889); further: nearly all actives have a fitted effect of over 50% in size
Method in brief: as §4

[11] = A CellTox Green Cytotoxicity Assay to monitor cytotoxicity in HepG2 cells - 8 hour (AID 1224890); further: nearly all actives have a fitted effect of over 45% in size
Method in brief: as §3

[12] = qHTS assay to identify small molecule antagonists of the estrogen receptor alpha (ER-alpha) signaling pathway using the BG1 cell line in the presence of 0.1 nM 17-beta-estradiol - cell viability counter screen (AID 1259241); further: nearly all actives have a fitted effect of over 40% in size; further: potency means the concentration at half of the fitted maximal effect
Method in brief: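 Live-cell protease activity (CellTiter-Fluor fluorescence, 30 min) was read in the same wells after VM7Luc4E2 cells had been exposed to compounds with 0.1 nM 17beta-estradiol for 22 hr at 37C.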

[13] = qHTS assay to identify small molecule antagonists of the androgen receptor (AR) signaling pathway using the MDA cell line in the presence of 0.5 nM R1881 - cell viability counter screen (AID 1259242); further: nearly all actives have a fitted effect of over 45% in size
Method in brief: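 Cells seeded at 3,000/well and allowed 5 hr at 37C, 0% CO2 before compound transfer and R1881 (0.5 nM final) addition; 16 hr later, live-cell protease fluorescence indicated cytotoxicity.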

[14] = qHTS assay to identify small molecule HDAC inhibitors (AID 1259364);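 further: wild-type HCT-116 cells with endogenous class I/II HDAC activity; top concentration of the series differs between compounds; nearly all actives have a fitted effect of over 45% in size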
Method in brief: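 HCT-116 wt cells, 1,500/well, overnight attach. Compounds (DMSO) 2 h, 37 °C. HDAC-Glo I/II, 30 min RT. Luminescence.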

[15] = qHTS assay to identify small molecule HDAC inhibitors - cell viability counter screen (AID 1259365)
Method in brief: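 HCT-116 (wild type), 1,500 cells/well, overnight 37C/5% CO2; compound in DMSO 2hr; CellTiter-Glo 30min RT; luminescence read.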

[16] = qHTS assay to identify small molecule antagonists of the sonic hedgehog signaling (Shh) pathway - cell viability counter screen (AID 1259367); further: nearly all actives have a fitted effect of over 55% in size; further: potency means the concentration at half of the fitted maximal effect
Method in brief: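 Conditioned medium drove Shh signaling in 3T3 Gli1-Luc cells exposed to compounds at 37C and 5% CO2. Viability was determined from CellTiter-Fluor fluorescence, with reagent incubated 1 hr after 23 hr of treatment.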

[17] = biological target: Estrogen receptor (Homo sapiens) (UniProt P03372); assay: qHTS assay to identify small molecule antagonists of the estrogen receptor alpha (ER-alpha) signaling pathway using the BG1 cell line in the presence of 0.1 nM 17-beta-estradiol (AID 1259244); further: nearly all actives have a fitted effect of over 50% in size
Method in brief: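 Luciferase signal from VM7Luc4E2 ERE-reporter cells, co-dosed with test compound and 0.1 nM final 17beta-estradiol for 22 h, read with ONE-Glo.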

[18] = qHTS assay to identify small molecule agonists of the sonic hedgehog signaling (Shh) pathway - cell viability counter screen (AID 1259366); further: nearly all actives have a fitted effect of over 50% in size; further: potency means the concentration at half of the fitted maximal effect
Method in brief: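 CellTiter-Fluor fluorescence read-out, 1 hr at 37C, added after 23hr compound exposure. Cells: 3T3 Gli1-Luc, an NIH/3T3 clone with stably integrated Gli1-Luc reporter, plated 4hr before compound.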

[19] = qHTS assay to identify small molecule phospholipidosis (PLD) inducers (AID 1259344; active means well fitted curve in the direction sought with a large enough effect; an effect the other way counts as inactive or inconclusive)
Method in brief: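 After 4 h attachment on collagen I, HepG2 cells were dosed with compound alongside LipidTOX Red, kept 24 h at 37 C, fixed, and imaged for lamellar phospholipid pits.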
On the % scale 0 is the no-effect control and ±100 the full control effect.

Sequence of Estrogen receptor (Homo sapiens) (P03372 whole entry, looked up): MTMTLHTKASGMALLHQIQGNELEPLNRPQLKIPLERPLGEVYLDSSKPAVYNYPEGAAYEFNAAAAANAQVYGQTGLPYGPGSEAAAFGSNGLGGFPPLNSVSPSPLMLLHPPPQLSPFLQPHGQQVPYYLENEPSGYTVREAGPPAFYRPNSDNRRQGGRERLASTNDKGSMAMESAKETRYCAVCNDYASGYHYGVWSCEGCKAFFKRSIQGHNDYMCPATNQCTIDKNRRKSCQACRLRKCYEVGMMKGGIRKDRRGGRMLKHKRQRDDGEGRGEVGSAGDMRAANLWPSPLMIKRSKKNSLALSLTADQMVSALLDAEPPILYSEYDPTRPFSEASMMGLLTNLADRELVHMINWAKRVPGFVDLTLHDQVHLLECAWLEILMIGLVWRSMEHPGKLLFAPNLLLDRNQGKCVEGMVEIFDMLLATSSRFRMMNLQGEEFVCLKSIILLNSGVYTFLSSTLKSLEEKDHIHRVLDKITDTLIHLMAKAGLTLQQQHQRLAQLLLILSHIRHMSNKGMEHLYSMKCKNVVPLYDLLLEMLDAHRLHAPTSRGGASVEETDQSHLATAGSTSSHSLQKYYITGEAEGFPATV

Cc1cccc(O)c1N
inactive: Potency [1] | Potency [2] | Potency [3] | Potency [4] | Potency [5] | Potency [6] | Potency [7] | Potency [8] | Potency [9] | Potency [10] | Potency [11] | Potency [13] | Potency [14] | Potency [15]
active: Potency [12] 61.8 µM | Potency [16] 61.8 µM

O=c1[nH]ncc2ccccc12
inactive: Potency [1] | Potency [2] | Potency [3] | Potency [4] | Potency [5] | Potency [6] | Potency [7] | Potency [8] | Potency [9] | Potency [10] | Potency [11] | Potency [12] | Potency [13] | Potency [17] | Potency [14] | Potency [15] | Potency [18] | Potency [16]

CCCCC(CC)CN (stereo not given)
inactive: Potency [1] | Potency [2] | Potency [3] | Potency [4] | Potency [5] | Potency [6] | Potency [7] | Potency [8] | Potency [9] | Potency [10] | Potency [11] | Potency [12] | Potency [13] | Potency [17] | Potency [14] | Potency [15] | Potency [18] | Potency [16]

CCc1ccccc1
inactive: Potency [1] | Potency [2] | Potency [3] | Potency [4] | Potency [5] | Potency [6] | Potency [7] | Potency [8] | Potency [9] | Potency [10] | Potency [11] | Potency [12] | Potency [13] | Potency [17] | Potency [14] | Potency [15] | Potency [18] | Potency [16]

C=CC(=O)[O-].C=CC(=O)[O-].[Zn+2]
active: Potency [18] 53.2 µM
inactive: Potency [1] | Potency [2] | Potency [3] | Potency [4] | Potency [5] | Potency [6] | Potency [7] | Potency [8] | Potency [9] | Potency [10] | Potency [11] | Potency [12] | Potency [13] | Potency [17] | Potency [14] | Potency [15]

CCCCCCCC/C=C\CCCCCCCCCCCC(=O)O
inactive: Potency [1] | Potency [2] | Potency [3] | Potency [4] | Potency [5] | Potency [6] | Potency [7] | Potency [8] | Potency [9] | Potency [10] | Potency [11] | Potency [12] | Potency [13] | Potency [17] | Potency [14] | Potency [15] | Potency [18] | Potency [16]

O=C(OC(=O)c1ccccc1)c1ccccc1
inactive: Potency [1] | Potency [2] | Potency [3] | Potency [4] | Potency [5] | Potency [6] | Potency [7] | Potency [8] | Potency [9] | Potency [10] | Potency [11] | Potency [12] | Potency [13] | Potency [17] | Potency [15] | Potency [18] | Potency [16]

CN1C(C(=O)Nc2ccccn2)=C(O)c2sccc2S1(=O)=O
inactive: Potency [1] | Potency [2] | Potency [3] | Potency [4] | Potency [5] | Potency [6] | Potency [7] | Potency [8] | Potency [9] | Potency [10] | Potency [11] | Potency [12] | Potency [13] | Potency [17] | Potency [14] | Potency [15] | Potency [18] | Potency [16]

CCC(C)COC(C)=O (stereo not given)
inactive: Potency [1] | Potency [2] | Potency [3] | Potency [4] | Potency [5] | Potency [6] | Potency [7] | Potency [8] | Potency [9] | Potency [10] | Potency [11] | Potency [12] | Potency [13] | Potency [17] | Potency [14] | Potency [15] | Potency [18] | Potency [16]

C=C(C)C(=O)OCCOCCOC(=O)C(=C)C
inactive: Potency [1] | Potency [2] | Potency [3] | Potency [4] | Potency [5] | Potency [6] | Potency [7] | Potency [8] | Potency [9] | Potency [10] | Potency [11] | Potency [12] | Potency [13] | Potency [17] | Potency [14] | Potency [15] | Potency [18] | Potency [16]

O=C(/C=C/c1ccc(O)c(O)c1)O[C@@H]1C[C@@](OC(=O)/C=C/c2ccc(O)c(O)c2)(C(=O)O)C[C@@H](O)[C@@H]1O
inactive: Potency [1] | Potency [2] | Potency [3] | Potency [4] | Potency [5] | Potency [6] | Potency [7] | Potency [8] | Potency [9] | Potency [10] | Potency [11] | Potency [12] | Potency [13] | Potency [17] | Potency [19] | Potency [14] | Potency [18] | Potency [16]

CC(=O)c1cc2ccccc2s1
inactive: Potency [1] | Potency [2] | Potency [3] | Potency [4] | Potency [5] | Potency [6] | Potency [7] | Potency [8] | Potency [9] | Potency [10] | Potency [11] | Potency [12] | Potency [13] | Potency [17] | Potency [14] | Potency [15] | Potency [18] | Potency [16]

C1C[C@@H]2[C@H]3CC[C@H](C3)[C@@H]2C1
inactive: Potency [1] | Potency [2] | Potency [3] | Potency [4] | Potency [5] | Potency [6] | Potency [7] | Potency [8] | Potency [9] | Potency [10] | Potency [11] | Potency [12] | Potency [13] | Potency [17] | Potency [14] | Potency [15] | Potency [18] | Potency [16]

CC1(C)[C@H](C(=O)O)N2C(=O)C[C@H]2S1(=O)=O
inactive: Potency [1] | Potency [2] | Potency [3] | Potency [4] | Potency [5] | Potency [6] | Potency [7] | Potency [8] | Potency [9] | Potency [10] | Potency [11] | Potency [12] | Potency [13] | Potency [17] | PLD induction [19] 7.08% [at 7.66 µM] | Potency [14] | Potency [15] | Potency [18] | Potency [16]

CCC(C)(C)OC
inactive: Potency [1] | Potency [2] | Potency [3] | Potency [4] | Potency [5] | Potency [6] | Potency [7] | Potency [8] | Potency [9] | Potency [10] | Potency [11] | Potency [12] | Potency [13] | Potency [17] | Potency [14] | Potency [15] | Potency [18] | Potency [16]

O=C=Nc1ccc(Cl)c(Cl)c1
inactive: Potency [1] | Potency [2] | Potency [3] | Potency [4] | Potency [5] | Potency [6] | Potency [7] | Potency [8] | Potency [9] | Potency [10] | Potency [11] | Potency [12] | Potency [13] | Potency [17] | Potency [14] | Potency [15] | Potency [18] | Potency [16]

— PubChem BioAssay (Tox21)
